# Reference: the supplement of paper PMC12282887
# ± gives the standard deviation of the averaged measurements.
# Columns and labels:
# Assay in all cases: promoter activity interaction Z-score (Lux/OD deviation from empty-vector control); higher = stronger promoter induction by the compound
# [1] = tested on: E. coli BW25113 acrABp lux reporter
# In short: (§1)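 E. coli BW25113 (wild type or marA, soxS or rob deletion) carrying low-copy luxCDABE promoter reporters grew in 40 µl LB Lennox in 384-well plates at 37°C. Each compound was tested at four 1:2 dilutions in biological duplicates. OD600 and luminescence were read every 30 min for 12 h. Areas were taken over 0–8 h (wild type) or 1–9 h (mutants), and wells below 10% of median growth area were removed. The score is the Z-transformed residual of growth-normalised luminescence fitted against the empty-vector control.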
# [2] = tested on: E. coli BW25113 marRABp lux reporter
# In short: as §1
# [3] = tested on: E. coli BW25113 micFp lux reporter
# In short: as §1
# [4] = tested on: E. coli BW25113 ompFp lux reporter
# In short: as §1
# [5] = tested on: E. coli BW25113 robp lux reporter
# In short: as §1
# [6] = tested on: E. coli BW25113 soxSp lux reporter
# In short: as §1
# [7] = tested on: E. coli BW25113 tolCp lux reporter
# In short: as §1
# [8] = 0.29 µg/ml, genetic background: wild type
# [9] = 0.29 µg/ml, genetic background: ΔmarA
# [10] = 0.29 µg/ml, genetic background: Δrob
# [11] = 0.29 µg/ml, genetic background: ΔsoxS
# [12] = 0.58 µg/ml, genetic background: wild type
# [13] = 0.58 µg/ml, genetic background: ΔmarA
# [14] = 0.58 µg/ml, genetic background: Δrob
# [15] = 0.58 µg/ml, genetic background: ΔsoxS
# [16] = 1.2 µg/ml, genetic background: wild type
# [17] = 1.2 µg/ml, genetic background: ΔmarA
# [18] = 1.2 µg/ml, genetic background: Δrob
# [19] = 1.2 µg/ml, genetic background: ΔsoxS
# [20] = 2.3 µg/ml, genetic background: wild type
# [21] = 2.3 µg/ml, genetic background: ΔmarA
# [22] = 2.3 µg/ml, genetic background: Δrob
# [23] = 2.3 µg/ml, genetic background: ΔsoxS
compound,measurement,setting,value
COc1cccc2c1C(=O)c1c(O)c3c(c(O)c1C2=O)C[C@@](O)(C(=O)CO)C[C@@H]3O[C@H]1C[C@H](N)[C@H](O)[C@H](C)O1 [Doxorubicin],promoter activity interaction Z-score,[1]; [8],0.264 ± 0.31
same,promoter activity interaction Z-score,[1]; [9],-0.773 ± 0.32
same,promoter activity interaction Z-score,[1]; [10],-0.101 ± 0.29
same,promoter activity interaction Z-score,[1]; [11],-0.227 ± 0.054
same,promoter activity interaction Z-score,[1]; [12],-0.00519 ± 0.22
same,promoter activity interaction Z-score,[1]; [13],-0.484 ± 0.49
same,promoter activity interaction Z-score,[1]; [14],0.115 ± 0.14
same,promoter activity interaction Z-score,[1]; [15],0.371 ± 0.49
same,promoter activity interaction Z-score,[1]; [16],0.261 ± 0.022
same,promoter activity interaction Z-score,[1]; [17],-0.464 ± 0.4
same,promoter activity interaction Z-score,[1]; [18],-0.135 ± 0.15
same,promoter activity interaction Z-score,[1]; [19],0.0497 ± 0.23
same,promoter activity interaction Z-score,[1]; [20],0.546 ± 0.062
same,promoter activity interaction Z-score,[1]; [21],-0.437 ± 0.036
same,promoter activity interaction Z-score,[1]; [22],6.35e-05 ± 0.4
same,promoter activity interaction Z-score,[1]; [23],0.827 ± 0.68
same,promoter activity interaction Z-score,[2]; [8],0.237 ± 0.34
same,promoter activity interaction Z-score,[2]; [9],-0.264 ± 0.2
same,promoter activity interaction Z-score,[2]; [10],-0.254 ± 0.1
same,promoter activity interaction Z-score,[2]; [11],0.0277 ± 0.11
same,promoter activity interaction Z-score,[2]; [12],-0.0763 ± 0.21
same,promoter activity interaction Z-score,[2]; [13],0.0102 ± 0.26
same,promoter activity interaction Z-score,[2]; [14],-0.188 ± 0.032
same,promoter activity interaction Z-score,[2]; [15],0.0987 ± 0.23
same,promoter activity interaction Z-score,[2]; [16],0.0323 ± 0.31
same,promoter activity interaction Z-score,[2]; [17],-0.148 ± 0.1
same,promoter activity interaction Z-score,[2]; [18],-0.236 ± 0.064
same,promoter activity interaction Z-score,[2]; [19],0.0249 ± 0.092
same,promoter activity interaction Z-score,[2]; [20],-0.0695 ± 0.11
same,promoter activity interaction Z-score,[2]; [21],-0.158 ± 0.16
same,promoter activity interaction Z-score,[2]; [22],-0.24 ± 0.021
same,promoter activity interaction Z-score,[2]; [23],-0.0671 ± 0.12
same,promoter activity interaction Z-score,[3]; [8],0.258 ± 0.51
same,promoter activity interaction Z-score,[3]; [9],0.00982 ± 0.04
same,promoter activity interaction Z-score,[3]; [10],-0.233 ± 0.1
same,promoter activity interaction Z-score,[3]; [11],-0.236 ± 0.048
same,promoter activity interaction Z-score,[3]; [12],-0.041 ± 0.36
same,promoter activity interaction Z-score,[3]; [13],0.043 ± 0.035
same,promoter activity interaction Z-score,[3]; [14],-0.0843 ± 0.009
same,promoter activity interaction Z-score,[3]; [15],0.253 ± 0.04
same,promoter activity interaction Z-score,[3]; [16],-0.0305 ± 0.051
same,promoter activity interaction Z-score,[3]; [17],-0.0475 ± 0.075
same,promoter activity interaction Z-score,[3]; [18],-0.046 ± 0.01
same,promoter activity interaction Z-score,[3]; [19],-0.0734 ± 0.14
same,promoter activity interaction Z-score,[3]; [20],-0.114 ± 0.2
same,promoter activity interaction Z-score,[3]; [21],-0.105 ± 0.05
same,promoter activity interaction Z-score,[3]; [22],-0.179 ± 0.24
same,promoter activity interaction Z-score,[3]; [23],0.5393 ± 0.002
same,promoter activity interaction Z-score,[4]; [8],0.731 ± 0.14
same,promoter activity interaction Z-score,[4]; [9],0.137 ± 0.52
same,promoter activity interaction Z-score,[4]; [10],0.0129 ± 0.29
same,promoter activity interaction Z-score,[4]; [11],0.416 ± 0.18
same,promoter activity interaction Z-score,[4]; [12],0.4996 ± 0.0037
same,promoter activity interaction Z-score,[4]; [13],0.465 ± 0.3
same,promoter activity interaction Z-score,[4]; [14],0.853 ± 0.58
same,promoter activity interaction Z-score,[4]; [15],0.476 ± 0.015
same,promoter activity interaction Z-score,[4]; [16],0.149 ± 0.086
same,promoter activity interaction Z-score,[4]; [17],0.206 ± 0.067
same,promoter activity interaction Z-score,[4]; [18],0.0157 ± 0.25
same,promoter activity interaction Z-score,[4]; [19],0.0237 ± 0.37
same,promoter activity interaction Z-score,[4]; [20],0.745 ± 0.73
same,promoter activity interaction Z-score,[4]; [21],0.961 ± 0.018
same,promoter activity interaction Z-score,[4]; [22],0.674 ± 0.97
same,promoter activity interaction Z-score,[4]; [23],1.34 ± 0.69
same,promoter activity interaction Z-score,[5]; [8],1.18 ± 0.82
same,promoter activity interaction Z-score,[5]; [9],-0.24 ± 0.58
same,promoter activity interaction Z-score,[5]; [10],0.206 ± 0.23
same,promoter activity interaction Z-score,[5]; [11],0.239 ± 0.22
same,promoter activity interaction Z-score,[5]; [12],0.596 ± 0.27
same,promoter activity interaction Z-score,[5]; [13],0.16 ± 0.16
same,promoter activity interaction Z-score,[5]; [14],0.385 ± 0.43
same,promoter activity interaction Z-score,[5]; [15],0.541 ± 0.27
same,promoter activity interaction Z-score,[5]; [16],0.714 ± 0.13
same,promoter activity interaction Z-score,[5]; [17],-0.447 ± 0.99
same,promoter activity interaction Z-score,[5]; [18],0.329 ± 0.74
same,promoter activity interaction Z-score,[5]; [19],0.0896 ± 0.043
same,promoter activity interaction Z-score,[5]; [20],0.943 ± 0.18
same,promoter activity interaction Z-score,[5]; [21],0.445 ± 0.36
same,promoter activity interaction Z-score,[5]; [22],-0.208 ± 0.44
same,promoter activity interaction Z-score,[5]; [23],0.518 ± 0.087
same,promoter activity interaction Z-score,[6]; [8],0.269 ± 0.063
same,promoter activity interaction Z-score,[6]; [9],0.0336 ± 0.05
same,promoter activity interaction Z-score,[6]; [10],-0.322 ± 0.09
same,promoter activity interaction Z-score,[6]; [11],0.15 ± 0.14
same,promoter activity interaction Z-score,[6]; [12],0.223 ± 0.25
same,promoter activity interaction Z-score,[6]; [13],0.0456 ± 0.13
same,promoter activity interaction Z-score,[6]; [14],0.138 ± 0.19
same,promoter activity interaction Z-score,[6]; [15],0.329 ± 0.29
same,promoter activity interaction Z-score,[6]; [16],0.245 ± 0.26
same,promoter activity interaction Z-score,[6]; [17],-0.00668 ± 0.18
same,promoter activity interaction Z-score,[6]; [18],-0.0803 ± 0.088
same,promoter activity interaction Z-score,[6]; [19],-0.0415 ± 0.028
same,promoter activity interaction Z-score,[6]; [20],0.426 ± 0.46
same,promoter activity interaction Z-score,[6]; [21],0.0221 ± 0.059
same,promoter activity interaction Z-score,[6]; [22],-0.22 ± 0.18
same,promoter activity interaction Z-score,[6]; [23],0.285 ± 0.86
same,promoter activity interaction Z-score,[7]; [8],0.409 ± 0.23
same,promoter activity interaction Z-score,[7]; [9],0.025 ± 0.4
same,promoter activity interaction Z-score,[7]; [10],-1.33 ± 0.07
same,promoter activity interaction Z-score,[7]; [11],-0.509 ± 0.71
same,promoter activity interaction Z-score,[7]; [12],0.591 ± 0.37
same,promoter activity interaction Z-score,[7]; [13],0.129 ± 0.57
same,promoter activity interaction Z-score,[7]; [14],-0.418 ± 0.28
same,promoter activity interaction Z-score,[7]; [15],0.558 ± 0.63
same,promoter activity interaction Z-score,[7]; [16],0.186 ± 1.3
same,promoter activity interaction Z-score,[7]; [17],-0.979 ± 0.47
same,promoter activity interaction Z-score,[7]; [18],-0.8316 ± 0.0065
same,promoter activity interaction Z-score,[7]; [19],-0.712 ± 0.47
same,promoter activity interaction Z-score,[7]; [20],-0.527 ± 0.035
same,promoter activity interaction Z-score,[7]; [21],-0.261 ± 0.0072
same,promoter activity interaction Z-score,[7]; [22],-1.42 ± 0.035
same,promoter activity interaction Z-score,[7]; [23],0.704 ± 0.5
